Pf growth 96h – P. falciparum growth inhibition at 96 hours. P. falciparum luciferase reporter growth, 96 h. Potency, µM (doses to about 28.7 µM), most hits filed as inhibitors. actives 6.9% (n = 320,000). AID 504834
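Compounds incubated with erythrocytes infected by luciferase-expressing P. falciparum (2% hematocrit, 0.05% parasitemia final) for 96 hours, 37 C in 5% CO2. Growth inhibition scored as decreased luciferase luminescence.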
Shiga inhibitor – Shiga toxin inhibition | inhibition, % at 38.7 µM | AID 2315 | actives 9.2% (n = 290,000) | Vero cells, Shiga toxin protein synthesis inhibition reporter; in the data active = inhibition mostly above about 28%, no sharp cut-off; inactive = mostly below about 43%
Pf growth 48h – inhibits P. falciparum growth in the first generation, 48 h | Potency, µM (titrated, usually from 28.7 µM), actives largely listed as inhibitors | actives 5.9% (n = 310,000) | AID 504832 | P. falciparum luciferase growth in erythrocytes, 48 h
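Here the parasites carry a stable luciferase gene and grow inside erythrocytes in Albumax-based RPMI medium with compound for one erythrocytic cycle. Activity is scored as loss of luminescent signal.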
MARV entry inh – inhibitors of Marburg virus binding or cell entry. Marburg virus pseudotyped entry inhibition, cell reporter. Potency, µM (titrated, usually from 37.8 µM), usual class: inhibitors. actives 1.8% (n = 300,000); calls by dose curve; tested in HEK293 cells
Lassa entry inh – inhibitors of Lassa virus binding or cell entry | AID 540256 | Potency, µM (doses to about 37.9 µM), hits mostly inhibitors | Lassa virus pseudotype entry inhibition, cell reporter | actives 1.2% (n = 300,000); calls by dose curve; tested in HEK293 cells; note: nearly all actives have a fitted effect of over 50% in size
Cycloheximide cs – counter-screen hit for Shiga toxin inhibitors, cycloheximide. cell reporter, cycloheximide protein synthesis inhibition counterscreen. max response, %. actives 12% (n = 300,000). AID 2314; in the data active = max response mostly above about 13%, no sharp cut-off; inactive = mostly below about 14%; note: read at 38.3 µM for the half of the compounds with a filed dose
Large screens that a line does not name were inactive. Most compounds without a hit are left out; they make up all but 19% or so of the library. Unless noted, calls come from the whole dose curve; as a rule, active = well fitted inhibition curve with a large enough effect; inconclusive = small, poorly fitted or top-dose-only effect, or another doubt; inactive = no such curve, though single readings can be large or run the other way.

Nc1nnc(SCCOc2ccccc2)s1	Pf growth 96h inconclusive, Shiga inhibitor 26.6, Cycloheximide cs 16.6
CCOc1cc2c(cc1OCC)C(CC(=O)OC)N(C(=O)Nc1cc(C)cc(C)c1)CC2 (stereo not given)	none (no result: Pf growth 96h, Shiga inhibitor, Pf growth 48h, MARV entry inh, Cycloheximide cs)
COc1ccc(NC(=O)c2cccc(Oc3ccc([N+](=O)[O-])cc3Cl)c2)cc1	MARV entry inh inconclusive, Lassa entry inh inconclusive
CN(C)/C=C/C(=O)C(Cl)(Cl)Cl	none
CCCCC(=O)Nc1nnc(SCC(=O)NC2CC2)s1	Pf growth 96h inconclusive
CCC(C(=O)OC)n1cnc2scc(-c3ccc(C)c(C)c3)c2c1=O (stereo not given)	Pf growth 48h 13µM (no result: Shiga inhibitor, MARV entry inh, Lassa entry inh)
CCN(CC)C(=O)Cn1c(=O)c2ccccc2n2c(=S)sc(-c3cccc(C)c3)c12	Pf growth 96h 2.1µM, Pf growth 48h inconclusive
O=C(c1ccc(Cl)cc1Cl)N1CCc2ccccc21	Pf growth 48h inconclusive
CCCCCn1c(C(Cc2ccccc2)NC(=O)COC)nc2ccccc21 (stereo not given)	Pf growth 96h inconclusive, Pf growth 48h inconclusive (no result: Lassa entry inh)
Cc1ccc(C(C)C)c(OCCNC(=O)c2cncc(Br)c2)c1	Pf growth 96h inconclusive, Pf growth 48h inconclusive, MARV entry inh inconclusive, Lassa entry inh inconclusive
O=c1[nH][nH]c2c(N=Cc3ccccc3O)ccc(F)c12	Pf growth 48h inconclusive, MARV entry inh inconclusive, Lassa entry inh inconclusive
COc1cccc2c1C(=O)O/C2=C/c1ccc2c(c1)OCO2	Shiga inhibitor 71.2, Cycloheximide cs 43.1 (no result: Pf growth 48h, Lassa entry inh)
COc1ccc2c(c1)C(C)=CC(C)(C)N2S(=O)(=O)c1ccc(NC(C)=O)cc1	Pf growth 48h inconclusive, MARV entry inh 1.12µM, Lassa entry inh inconclusive
O=C1C(NS(=O)(=O)c2ccccc2)=C(N2CCN(c3ccc(F)cc3)CC2)C(=O)c2ccccc21	Pf growth 96h inconclusive, Pf growth 48h 13µM (no result: MARV entry inh, Lassa entry inh)
C=CCn1c(SCC(=O)Nc2ncc(Cc3ccc(C)c(Cl)c3)s2)nnc1-c1ccncc1	Pf growth 96h inconclusive, MARV entry inh inconclusive
N/C(=N\OC(=O)COc1ccc(Br)cc1)c1cccnc1	none
CC1CCN(S(=O)(=O)c2ccc(C(=O)Nc3sccc3C(N)=O)cc2)CC1	Pf growth 96h 8.3µM, Pf growth 48h inconclusive (no result: MARV entry inh, Lassa entry inh)
NC(=O)c1nn(-c2ccccc2)nc1N	Cycloheximide cs 18
Cc1ccc(C2Nc3ccccc3-c3nc4ccccc4n32)o1 (stereo not given)	Shiga inhibitor 67, Cycloheximide cs 54
CC(C)(C)c1cc(-c2ccccc2)no1	none
Clc1ccc(-c2ncc3ccccn23)cc1	Pf growth 96h inconclusive, Pf growth 48h inconclusive, MARV entry inh inconclusive
CCOC(=O)C1CCN(C(=O)CN(c2cc(OC)ccc2OC)S(=O)(=O)c2ccccc2)CC1	Pf growth 96h inconclusive, Pf growth 48h 13.1µM
O=C(COc1ccccc1)Nc1ccc2c(c1)nc1n2CCOC1	Shiga inhibitor 134, MARV entry inh inconclusive
CSc1ccc(-c2cc(=O)c3ccccc3o2)cc1	Pf growth 96h inconclusive, Shiga inhibitor 34, MARV entry inh inconclusive, Cycloheximide cs 40
O=C(CNc1ccc(Br)cc1)c1ccc(O)cc1	Shiga inhibitor 93, Lassa entry inh inconclusive, Cycloheximide cs 39
Cc1ccc2cccc(NS(=O)(=O)c3ccccc3)c2n1	Pf growth 48h inconclusive, MARV entry inh 1.41µM, Lassa entry inh inconclusive
COC(=O)c1cc2sc(Cl)cc2n1Cc1nc(-c2ccccc2)oc1C	Pf growth 96h 8.3µM (no result: Pf growth 48h, MARV entry inh, Lassa entry inh)
Cc1ccc(-n2cc(CN(C)CCc3cn[nH]c3)c(-c3cccc(C)c3)n2)cc1	Pf growth 48h inconclusive
S=C(NCCc1ccccc1)NC1CCC(NC(=S)NCCc2ccccc2)CC1 (stereo not given)	Pf growth 96h inconclusive, Lassa entry inh inconclusive
COc1ccc(/C=C/C2=NN(C)C(=O)CC2)cc1	Shiga inhibitor 54, MARV entry inh inconclusive, Lassa entry inh inconclusive, Cycloheximide cs 34
CC(=O)Nc1cccc(-c2nn[nH]n2)c1	none
CCOc1ccc(NC(=O)CN2C(=O)COc3ccc(S(=O)(=O)N4CCCCC4)cc32)cc1	Pf growth 48h inconclusive (no result: MARV entry inh, Lassa entry inh)
CC#CC(=O)N1CCCC(Cc2cccc(OC)c2)(C(=O)OCC)C1 (stereo not given)	Pf growth 96h 6.57µM, Shiga inhibitor 32.5, Pf growth 48h inconclusive, Cycloheximide cs 43.4 (no result: MARV entry inh, Lassa entry inh)

Source: PubChem
